For three substances, GI50 results are on record in ChEMBL document CHEMBL1201862, “PubChem BioAssay data set” (2004).

Hit rate of the full screen: of about 53,000 […], about 4,900 (9.2%) were called active. Cut-off read from the data, not from the text of the source: active = GI50 up to about 1.1 µM and inactive = higher. The full list was thinned out, with actives kept by preference. Potency and affinity values are given separately.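 Assay format: 96-well plates, 48-hour exposure. GI50: concentration for 50% inhibition of growth.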

The subject of this test is NCI-H522. The experiment in a line: NCI tumour cell line growth inhibition, 48 h.
In turn, MERCURIC CHLORIDE, CHEMBL1374360 returned a GI50 of 518 nM.
For DIBUTYLDICHLOROSTANNANE, CHEMBL1088184, the GI50 stood at 130 nM.
To DICHLORODIPHENYLSTANNANE, CHEMBL1088185 belongs 1000 nM.
